# Experimental data as given in PubChem BioAssay (NCI).
# About 83,000 compounds went through this panel and 20% of them were active in at least one assay; those are over-represented in the sample as a whole.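 Method: cells in 96-well plates; compound added at one concentration; 48 h incubation; percent growth measured; values under 10 scored active.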 Values without a mark were called inactive. Calls of active or inactive are those of the source.
# Legend:
# Test in all cases: NCI-60 one-dose screen, 48 h (100 = growth as untreated, 0 = no growth, -100 = all killed)
# Details in all cases: 10 µM unless noted
# DU-145 prostate = system: DU-145 prostate
# K-562 leukemia = system: K-562 leukemia
# MALME-3M melanoma = system: MALME-3M melanoma
# MDA-MB-231 breast = system: MDA-MB-231 breast
# RXF 393 renal = system: RXF 393 renal
# SF-268 CNS = system: SF-268 CNS
# SF-295 CNS = system: SF-295 CNS
# SF-539 CNS = system: SF-539 CNS
# UACC-257 melanoma = system: UACC-257 melanoma
# HCT-15 colon = system: HCT-15 colon
# HT29 colon = system: HT29 colon
# SNB-75 CNS = system: SNB-75 CNS
# SNB-19 CNS = system: SNB-19 CNS
# U251 CNS = system: U251 CNS
# PC-3 prostate = system: PC-3 prostate
# SK-MEL-5 melanoma = system: SK-MEL-5 melanoma
# UACC-62 melanoma = system: UACC-62 melanoma
# LOX IMVI melanoma = system: LOX IMVI melanoma
# SK-MEL-28 melanoma = system: SK-MEL-28 melanoma
# M14 melanoma = system: M14 melanoma
SMILES,growth (DU-145 prostate),growth (K-562 leukemia),growth (MALME-3M melanoma),growth (MDA-MB-231 breast),growth (RXF 393 renal),growth (SF-268 CNS),growth (SF-295 CNS),growth (SF-539 CNS),growth (UACC-257 melanoma),growth (HCT-15 colon),growth (HT29 colon),growth (SNB-75 CNS),growth (SNB-19 CNS),growth (U251 CNS),growth (PC-3 prostate),growth (SK-MEL-5 melanoma),growth (UACC-62 melanoma),growth (LOX IMVI melanoma),growth (SK-MEL-28 melanoma),growth (M14 melanoma)
O=C(Nc1ccc(N2CCCCC2)c(Cl)c1)c1ccc(Br)o1,68%,68.1%,-66.9% (active),69.2%,108%,76%,105%,118%,67.5%,61.1%,73.7%,60.7%,78.3%,68.5%,58%,-96.8% (active),-40.2% (active),2.04% (active),39.6%,–
COc1cc2c(O)n(CCCn3ccnc3)c3c4cnc5cccc(c(=O)c3c2cc1OC)c54,19.2%,11.6%,67.1%,51.2%,39.5%,36.4%,21.4%,22.1%,45.2%,95.2%,33.8%,52%,33.8%,14%,28.2%,24.9%,15%,3.76% (active),79.6%,–
COc1ccc(-c2cc(-c3ccc(Nc4nc(Nc5ccccc5)nc(Nc5ccc(Cl)cc5)n4)cc3)nc(N)c2C#N)cc1,33%,4.07% (active),-76.6% (active),-27.4% (active),-12.1% (active),-26.4% (active),34.4%,-54.9% (active),-11.4% (active),-33.6% (active),6.85% (active),26.7%,71.9%,-57.9% (active),–,-21.8% (active),22.8%,-97.3% (active),-72.9% (active),–
Nc1c(C(=O)c2ccccc2)nnc2ncnn12,106%,97.1%,107%,93%,110%,102%,103%,117%,95.4%,111%,100%,96.9%,105%,95.8%,97.9%,98.6%,99.7%,101%,133%,–
COc1ccc(OC)c(Nc2nc3nonc3nc2Nc2cccc(Br)c2)c1,26%,10.2%,11.3%,-8.18% (active),23.7%,21.1%,-19.3% (active),-7.16% (active),-12.5% (active),13.1%,3.47% (active),3.07% (active),14.6%,3.05% (active),1.15% (active),-47.8% (active),18.7%,4.56% (active),30.2%,–
COc1cc(/C=C/C(=O)c2ccc(Nc3nc(Nc4ccccc4)nc(Nc4ccc(Cl)cc4)n3)cc2)cc(OC)c1OC,77%,28.9%,44.3%,58.1%,58.5%,73.2%,64.3%,72.8%,87.1%,55.8%,46.8%,57.5%,92.8%,37.4%,–,39%,59.8%,66.5%,–,–
COc1ccc(-c2nc3sc4c(c3c(=O)[nH]2)CCCC4)c2ccccc12,0.642% (active),5.12% (active),41.8%,10.5%,17.3%,24.6%,-18.7% (active),-57.7% (active),56.8%,6.37% (active),-0.244% (active),-25.5% (active),36%,6.38% (active),11.7%,18.1%,24.4%,26.9%,-5.17% (active),–
CCc1cc(Cc2cc(CC)cc(C(C)(C)C)c2O)c(O)c(C(C)(C)C)c1,43.1%,8.51% (active),19.5%,13.8%,5.58% (active),37.6%,-2.11% (active),39.6%,46.7%,13.8%,23.3%,42.1%,20%,16.3%,15.1%,6.03% (active),25.7%,10.5%,46%,–
Nc1ccc2c(S(=O)(=O)O)ccc(S(=O)(=O)O)c2c1,115%,90.6%,109%,111%,114%,102%,105%,88.5%,95.3%,105%,105%,92%,–,99.5%,91.9%,93.5%,90.5%,98.1%,116%,–
CN(C)CCCCNc1ccc(NCCCCN(C)C)c2c1C(=O)c1c(O)ccc(O)c1C2=O,58.3%,-54.5% (active),130%,-78.2% (active),-96% (active),76.2%,-81.5% (active),–,99.5%,-66.4% (active),-52.3% (active),79.5%,2.06% (active),-85.6% (active),-76.9% (active),89.4%,104%,-79% (active),112%,-63.3% (active)
Cc1ccc(O)c(C(=O)c2ccccc2Cl)c1,126%,91.4%,106%,109%,104%,104%,94.6%,96%,108%,99.5%,108%,79.3%,109%,98.5%,–,97.6%,101%,101%,105%,–
CCCCCCCC/C=C\CCCCCCCC(=O)Oc1cccc2cccnc12,78.5%,73.9%,117%,106%,47.6%,90.8%,–,102%,2.81% (active),81.8%,137%,149%,103%,91%,114%,102%,99.8%,79.8%,–,90.3%
CN(C)S(=O)(=O)n1cnc([C@@H]2[C@@H]3C(=O)OC[C@@H]3C[C@]23N=CN(Cc2ccccc2)C3=O)c1,111%,116%,110%,112%,126%,95.6%,105%,98.5%,116%,98.4%,89.7%,67.5%,98.2%,107%,–,102%,106%,101%,108%,–
O=C(O)CC1Sc2ccccc2NC1=O (stereo not drawn),116%,70.4%,106%,108%,–,100%,104%,145%,98.5%,109%,129%,94%,108%,103%,92.1%,175%,105%,96.4%,126%,89.5%
COc1ccc(-c2c(N)n[nH]c2-c2ccccc2O)cc1OC,116%,87.2%,62.8%,78.7%,–,100%,101%,86.5%,100%,115%,112%,92.2%,89.1%,99.6%,82.7%,87.8%,99%,96.6%,–,–
O=C(C[C@@]1(O)C(=O)Nc2c(Cl)ccc(Cl)c21)c1ccc(C2CC2)cc1,16.5%,7.6% (active),41.9%,45%,-10% (active),54.8%,-9.37% (active),-27.7% (active),73%,19.1%,12.4%,-29.9% (active),–,31.3%,31.4%,38.8%,42.1%,38.1%,52.6%,–
C=C(C)C1CCC(=C)C2CCC3(C)OC12/C=C(/COC(C)=O)CCC3O (stereo not drawn),100%,88.6%,137%,105%,98.4%,105%,–,104%,37.9%,96.1%,140%,126%,112%,89%,95.9%,93.2%,94.2%,84.2%,156%,109%
